Screens deposited in PubChem BioAssay by several laboratories.
GRIN3A LBD mod: NR3A (human) ligand-binding domain modulation. NR3A LBD differential scanning fluorimetry, Tm shift; 0% = protein alone, 100% = glycine-bound protein. Tm shift relative to glycine control, % at 25 µM. actives 2.5% (n = 340,000);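 active = melting temperature shift of at least 10% of the positive control shift, at one fixed dose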
MPTP inh: permeability transition pore inhibition. isolated mouse mitochondria, Ca2+ swelling absorbance, 30 min. inhibition, % at 10 µM. actives 1.4% (n = 360,000). AID 602449;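 active = inhibition of 50% or more, scaled per plate between neutral and stimulator controls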;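 note: 0% = DMSO wells given calcium and 100% = 1 mM EGTA wells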
Myeloid diff 2: promotes myeloid progenitor differentiation. ER-HoxA9 myeloid progenitors, lysozyme-GFP differentiation, flow cytometry. calls only at 10 µM. actives 1% (n = 360,000). AID 624256;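 active = normalized GFP-positive differentiation at or above the plate's own cutoff, the solvent-only control mean plus 3 SD; inconclusive = no clear call, values can overlap the other calls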;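 note: cells exposed to compound for four days before flow analysis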
rCAG binder: molecules binding r(CAG) RNA repeats; r(CAG) RNA repeat, TO-PRO-1 dye displacement fluorescence; inhibition, % at 3 µM; actives 1.3% (n = 370,000); AID 651821;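 active = inhibition above the plate cutoff, the mean of all test compounds on that plate plus 3 SD, cut at about 35% in these data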;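 note: 0% = DMSO alone and 100% = 100 µM mitoxantrone as full dye displacement; higher means more dye released from RNA so lower well fluorescence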
FAS TE block: FAS thioesterase (human) inhibition; P49327; recombinant FAS-TE, OMFH fluorogenic substrate, fluorescence endpoint; inhibition, % at 15 µM; actives 0.67% (n = 360,000); AID 602261;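 active = compounds whose normalised, plate-corrected inhibition of enzyme fluorescence in the single-dose primary screen is 50% or more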;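 note: 0% = DMSO with enzyme and 100% = substrate without enzyme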
MPTP counter: membrane potential counter-screen of mitochondrial pore inhibitors; shares compounds with MPTP inh; isolated mitochondria, Rhodamine 123 fluorescence; inhibition, % at 10 µM; actives 78% (n = 5,000); in the data active = inhibition above about 22%;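 note: 0% = DMSO vehicle and 100% = positive control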
MPTP abs DR: dose response confirmation of mitochondrial permeability transition pore inhibitors. shares compounds with MPTP inh. isolated mitochondria swelling, absorbance. IC50, µM. actives 58% (n = 780); in the data active = IC50 below about 20 µM
MPTP counter DR: counter-screen for mitochondrial permeability transition pore inhibitors, dose response; isolated mitochondria counterscreen, fluorescence read-out; AID 651564; shares compounds with MPTP inh; actives 49% (n = 780); IC50, µM; in the data active = IC50 below about 80 µM
Active calls of the source: *; i = inactive; u = inconclusive; x = no result given; + = active, no number. A selection: hits, their analogues and other compounds. The true share with any hit is near 5.7%.

SMILES	GRIN3A LBD mod	MPTP inh	Myeloid diff 2	rCAG binder	FAS TE block	MPTP counter	others
COc1ccc(C2CC(c3ccccc3F)=NN2c2ccc(S(N)(=O)=O)cc2)cc1 (centres undefined)	3.0	3.9	i	9.9	14.2	x
O=C(Nc1cccc(C(F)(F)F)c1)N1CCC(c2nc(-c3ccc(F)cc3)no2)CC1	20.7*	76.9*	i	-0.3	29.1	88.8*
N#C/C(=N\Nc1ccccc1Cl)C(=O)c1ccccc1	2.5	91.0*	i	28.8	-4.6	101.7*
Fc1cccc(Cl)c1-c1nnc2ccc3ccccc3n12	0.9	51.1*	i	5.2	-6.9	31.1*
C=CCCC[C@H]1OC(=O)[C@H](C)NC(=O)[C@H](C(C)C)NC(=O)[C@@H]2CCCN2C(=O)[C@H](Cc2ccccc2)OC(=O)[C@@H](C(C)C)N(C)C(=O)[C@H](C(C)C)NC(=O)C1(C)C	x	x	x	9.3	x	x
COc1cccc(NC(=O)N2CCN(C(=O)C(Cc3ccc(OC)c(OC)c3)NC(C)=O)CC2)c1 (centres undefined)	1.7	-0.7	i	x	-6.7	x
CC(C)=N/N=C(/c1ccc([N+](=O)[O-])cc1)C12CN3CN(CN(C3)C1)C2	0.2	-0.4	i	0.6	-4.5	x
C/C(=C\C(=O)c1ccc(Br)cc1)NCc1ccc2c(c1)OCO2	-29.8	1.7	i	3.0	20.9	x
Cc1cc(NC(=O)Nc2ccc(F)c(Cl)c2)no1	-2.0	51.3*	i	5.7	2.2	85.4*
O=C(Nc1ccc(Cl)c(Cl)c1)Nc1nnc(CSc2ccccc2)s1	-2.9	75.4*	i	9.9	-0.7	39.8*
Cc1ccc(S(=O)(=O)NNC(=O)Nc2ccc(Cl)c(Cl)c2)cc1	0.4	86.2*	i	9.2	0.7	97.1*
CC1(C)CC(=O)C(=Cc2cn(CCC#N)nc2-c2ccc(F)cc2)C(=O)C1	-0.8	62.7*	i	-0.8	-9.6	40.8*
c1ccc(-c2csc3ncnc(NCC4COc5ccccc5O4)c23)cc1 (centres undefined)	-1.1	97.0*	i	5.2	26.3	85.0*
COc1ccc(-c2csc(NC(CO)c3nc4ccccc4n3Cc3ccc(C)cc3)n2)cc1 (centres undefined)	-1.5	0.9	i	13.9	24.4	x
O=C(Nc1ccncc1)Nc1ccc(Cl)cc1Cl	2.1	50.7*	i	3.1	-0.2	103.6*
CCSc1nnc(NC(=O)c2cccc(S(=O)(=O)N(C)c3ccc(C)cc3)c2)s1	4.7	72.5*	i	15.0	3.8	73.2*
NS(=O)(=O)c1ccc(NC(=O)COC(=O)c2ccc(Cl)cc2[N+](=O)[O-])cc1	-0.9	1.4	i	5.3	-2.6	x
CC(C)(C)OC(=O)N[C@@H](Cc1ccccc1)c1nnc(SCC(N)=O)o1	-1.4	1.6	i	-4.6	-5.2	x
Oc1ccccc1N=Nc1nc(-c2ccccc2)c(-c2ccccc2)[nH]1	-4.6	75.6*	u	28.6	29.4	53.7*
CN(C(=O)COC(=O)C1CSC2(C)CCC(=O)N12)c1ccccc1 (centres undefined)	-2.7	0.0	i	-7.3	-6.2	x
Cc1cc(F)ccc1S(=O)(=O)Nc1ncnc2sc3c(c12)CCC3	-10.4	0.0	i	33.2	-0.5	x
COc1ccccc1NC(=O)c1ccccc1NS(C)(=O)=O	4.5	1.3	i	8.1	-1.7	x
CCOc1ccccc1NC(=O)CN(c1ccc(OC)cc1)S(=O)(=O)c1c(C)[nH]c(=O)[nH]c1=O	2.6	0.3	i	28.9	2.2	x
CC1=Nc2ccc(C)cc2/C1=C/c1c(N)n2nc(CC(=O)N3CCOCC3)sc2nc1=O	6.6	-2.0	i	21.0	-1.7	x
CCCc1c(C(=O)Nc2ccc(F)cc2F)cnn1-c1ccccc1	-0.7	1.6	i	-3.3	-3.0	x
SMILES	GRIN3A LBD mod	MPTP inh	Myeloid diff 2	rCAG binder	FAS TE block	MPTP counter	others
COc1cccc(COc2cc3ccccc3nc2C)c1	1.8	96.9*	i	-0.4	17.5	94.2*
N#CC1=C(N)SC(N)=C(C#N)C1CCc1ccccc1	2.8	95.7*	+	25.1	-120.8	67.3*
O=C(COc1ccc(S(=O)(=O)NC2CCCCC2)cc1)NCC1CCCO1 (centres undefined)	-1.3	-0.7	i	-7.2	-5.4	x
CC(C)OC(=O)c1ccc(NC(=O)CSc2nc3ncccc3[nH]2)cc1	-3.5	70.7*	i	2.5	-7.5	46.8*
C=CCC(C(=O)Oc1c(C(C)(C)C)cc(C)cc1C(C)(C)C)c1ccccc1 (centres undefined)	-2.7	55.3*	i	0.7	15.8	-8.7	MPTP abs DR=6.88*;MPTP counter DR=>80
CC(C)Oc1cc(NC(=O)CS(=O)CC(=O)N(C)C)c(Cl)cc1Cl (centres undefined)	-2.5	0.0	i	-4.7	-1.8	x
CCn1c(Cc2cccs2)nnc1SCC(=O)Nc1ccc2c(c1)OCCO2	x	x	x	2.2	x	x
O=C(Nc1ccncc1)Nc1cccc(C(F)(F)F)c1	14.4*	81.1*	u	2.2	-5.6	99.4*
CCOc1ccc(C(=O)N/N=C(/C)C2C(=O)c3ccccc3C2=O)cc1	-0.8	39.8	i	6.5	6.8	x
CCc1ccccc1NC(=O)C1C(c2ccccc2)C1(Cl)Cl (centres undefined)	-7.0	50.7*	i	-2.2	18.7	76.1*
O=C(NC1CCCCN(Cc2cccc(Cl)c2)C1=O)c1ccccc1 (centres undefined)	x	x	x	-1.7	x	x
C=CCn1c(SCC(=O)Nc2ccccc2-c2ccccc2)nnc1-c1ccccc1	x	x	x	2.5	x	x
O=C(Nc1ccc(F)cc1)C(Sc1nc2ccccc2[nH]1)c1ccccc1 (centres undefined)	-15.8	97.1*	i	5.5	-2.3	86.9*
CN(c1ccccc1)S(=O)(=O)c1ccc(C(=O)NNC(=O)c2ccccc2)cc1	-0.4	-1.5	i	3.2	-1.6	x
Cn1c2c(c(=O)n(C)c1=O)C(C(F)(F)F)(C(F)(F)F)N=C(CCC1CCCCC1)N2	-7.2	93.6*	i	-0.7	14.1	78.8*
CCOC(=O)c1cc(NC(=O)COc2ccc([N+](=O)[O-])cc2)cc(C(=O)OCC)c1	-3.4	50.3*	i	4.8	1.8	56.1*
CCOC(=O)C1=CCN(S(=O)(=O)c2ccc(Cl)cc2)C1c1ccc(Cl)c(Cl)c1 (centres undefined)	x	x	x	5.0	x	x
COC(=O)[C@]12C[C@H](CC(=O)NCCCN3CCCC3=O)C(=O)N(Cc3ccc(Cl)cc3Cl)C1=C[C@H](C(C)C)O[C@@H]2C1CC1	x	x	x	4.2	x	x
CCN(c1ccccc1)S(=O)(=O)c1ccc(OC)c(NC(=O)c2ccc(=O)[nH]c2)c1	1.1	0.3	i	6.5	-11.9	x
CCOc1c(OC(C)=O)ccc(/C=C2\N=C(SCC)SC2=O)c1[N+](=O)[O-]	14.2*	89.0*	i	24.6	-63.9	71.6*
Cc1ccc(S(=O)(=O)NC(=O)C2(C)CCN2C(=O)c2ccccc2CCc2ccccc2)nc1 (centres undefined)	x	0.4	i	23.4	-12.4	x
Brc1ccccc1C1Cc2nnccc2CN1 (centres undefined)	x	x	x	3.2	x	x
